From PubChem
Hits are enriched below; roughly 11% of the tested compounds scored in any of these assays.
Luciferase inh – inhibitors of firefly (Photinus pyralis) luciferase. P08659. purified P. pyralis luciferase, luminescence, biochemical. Potency, µM (series often up to 115 µM), most hits filed as inhibitors. 76,000 tested, 2.5% active; also: nearly all actives have a fitted effect of over 65% in size
Target sequence (P08659 whole entry, looked up): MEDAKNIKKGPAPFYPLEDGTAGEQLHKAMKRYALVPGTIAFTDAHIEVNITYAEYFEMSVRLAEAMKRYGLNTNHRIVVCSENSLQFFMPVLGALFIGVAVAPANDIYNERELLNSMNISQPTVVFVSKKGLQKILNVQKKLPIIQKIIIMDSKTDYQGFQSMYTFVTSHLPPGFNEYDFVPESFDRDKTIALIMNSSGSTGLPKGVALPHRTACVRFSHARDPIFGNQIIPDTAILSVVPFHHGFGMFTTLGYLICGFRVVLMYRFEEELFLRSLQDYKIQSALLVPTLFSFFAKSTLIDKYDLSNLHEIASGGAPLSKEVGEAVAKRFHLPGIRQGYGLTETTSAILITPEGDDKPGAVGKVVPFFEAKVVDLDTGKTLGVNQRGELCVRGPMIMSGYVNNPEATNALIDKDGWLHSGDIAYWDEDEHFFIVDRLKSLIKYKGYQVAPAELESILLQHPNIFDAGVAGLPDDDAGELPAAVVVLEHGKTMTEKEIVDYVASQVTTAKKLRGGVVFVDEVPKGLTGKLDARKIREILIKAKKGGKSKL
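Luminescence read by CCD imaging after purified firefly luciferase (10nM final) was added to substrate buffer holding 10uM D-luciferin and 10uM ATP, pH 7.5, pre-dosed with compound.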
NPR1 antag – blocks ANP-stimulated signaling of human Npr1 receptor. HEK293 hNpr1 GloSensor cGMP, ANP-stimulated luminescence. Potency, µM (highest dose often 46.3 µM), for inactives: at the top dose activity change, negative = inhibition, actives largely listed as inhibitors. 76,000 tested, 1.6% active. AID 1347048; calls by dose curve; also: nearly all actives have a fitted effect of over 60% in size
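Compound pre-incubated 30 min at room temperature on GloSensor-loaded HEK293 cells stably carrying hNpr1 and the pGS-40F cGMP biosensor. Stimulation uses hNppA at 0.1 nM final; luminescence is taken at baseline and 20 min post-agonist.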
HEK cytotox – kills HEK 293 cells | HEK 293 viability, ATP luminescence (CellTiter-Glo), 48-72 h | Potency, µM (highest dose often 115 µM), without a hit: at the highest dose activity change, negative = cytotoxicity, most hits filed as inhibitors | 94,000 tested, 6.6% active; also: nearly all actives have a fitted effect of over 60% in size
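Cells seeded first (HEK 293, 250 cells/well), then compound added by pintool. Incubation ran 48 or 72 hr at 37 degree Celsius. CellTiter-Glo was added and luminescence imaged after 10 min at room temperature.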
NIH3T3 tox – cytotoxic compounds in NIH 3T3 cells; NIH 3T3 viability, CellTiter-Glo ATP luminescence, 48-72 h; Potency, µM (highest dose often 96.7 µM), inactives show top-dose activity change, negative = cytotoxicity, actives largely listed as inhibitors; 94,000 tested, 4.3% active; also: nearly all actives have a fitted effect of over 55% in size
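Cytotoxicity is measured as loss of cellular ATP: NIH 3T3 cells (400/well) are exposed to compound for 48 or 72 hr at 37 °C, then CellTiter-Glo luminescence is imaged after 10 min at room temperature.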
The depositor's hits bear a star; i = inactive; ? = inconclusive; . = no result given; [ ] = another dose, or the depositor's remark. Unless noted, calls follow the shape of the dose curve; as a rule, active = well fitted curve in the direction sought with a large enough effect; inconclusive = small, poorly fitted or top-dose-only effect, or another doubt; inactive = no such curve, though single readings can be large; an effect the other way counts as inactive or inconclusive. % is scaled to controls: 0 for no effect and ±100 for the full control effect; potency is read from the fitted curve at half-maximal effect.

SMILES | Luciferase inh | NPR1 antag | HEK cytotox | NIH3T3 tox
Cc1cc(C)c(S(=O)(=O)c2nnn3c2nc(NC2CCCC2)c2ccccc23)c(C)c1 | . | . | -10% | -22%
COc1cccc(CNC(=O)C2CCCN2Cc2ccc(-c3cccc(OC)c3)cc2)c1 (centres undefined) | . | . | ? | 35µM*
CC(=O)N1CCN(c2ccnc(-c3nnc(C)n3-c3ccccc3)c2)CC1 | i | -1%[70.6 µM] | 2%[172 µM] | 89µM*
CCn1nc(C)c(C(C)NCc2cccc(OC)c2OCCN2CCOCC2)c1C (centres undefined) | i | -1% | -5% | -12%
O=C(c1ccc(C(F)(F)F)cc1)N1CCC2(C1)C(=NC1CCCCC1)NC(=O)N2c1cc(F)cc(F)c1 (centres undefined) | . | . | -5% | 25µM*
Cc1ccccc1C(=O)N1CCC(N2C(=O)c3c(c(C)nn3-c3ccccc3)C2C2CC2)C1 (centres undefined) | . | . | 28µM* | ?
O=C(NCc1ccc(Cl)cc1)C1CCCN(c2ccnc3ccnn23)C1 (centres undefined) | . | . | 50µM* | ?
O=C(c1ccc(C(F)(F)F)cc1)N1CCCC2(CN[S+](=O)([O-])c3cccnc3N2)C1 (centres undefined) | . | . | -3% | -11%
Cc1nnc2ccc(N3CCCC(NC(=O)C4CC4)C3)nn12 (centres undefined) | . | . | 4%[172 µM] | -11%[138 µM]
CC(=O)Nc1ccc(CNC[C@H]2Cn3cc(-c4ccc(C)cc4)nc3CO2)cc1 | 71µM* | 5%[70.6 µM] | ? | ?
Cc1ccnc(N2CCN(C3CCC4(CCNCC4)CC3)CC2)c1 | i | 0% | 45µM* | ?
Cc1nn2c(c1-c1ccccc1[S+](C)(=O)[O-])N(Cc1ccc3[nH]ccc3c1)CCC2 | i | -16%[70.6 µM] | ? | -16%[138 µM]
O=C([C@@H]1C[C@H](c2ccc(F)cc2)N(Cc2ccccc2Cl)C1)N1CC(O)C1 | i | -13%[70.6 µM] | 71µM* | 89µM*
CC(C)(C(=O)N1CCN(Cc2ccccc2)CC(O)C1)c1ccccc1 (centres undefined) | i | 6% | -20% | -6%
COc1ccc(Cn2c(=O)c(C(=O)N3CCC(C#N)CC3)nc3cccnc32)cc1 | . | . | -15% | -26%
Fc1ccc(CNC2(Cc3cc(-c4ccccc4)on3)COC2)cc1 | i | ? | 89µM* | -14%[174 µM]
Cc1c(O)cccc1C(=O)N1CCCN(Cc2ccc(F)cc2)C(C(C)C)C1 (centres undefined) | i | -3% | 45µM* | ?
Cc1cnn(-c2cc(N3CCC(n4cc(C5CCCC5)nn4)CC3)ncn2)c1 | i | ? | 45µM* | ?
COc1ccc(Cn2c(-c3ccc(F)cc3)nc(C)c(CCO)c2=O)cc1F | i | 5% | ? | ?
CN1C[C@@H](NC(=O)c2ccccc2)C[C@H]1c1nc(-c2ccc(F)cc2)no1 | i | -9%[70.6 µM] | ? | -37%[174 µM]
O=C(Nc1ccc(C(F)(F)F)cc1)N[C@H]1[C@H](O)[C@H](O)C[C@@H]1c1ccccc1 | i | -13%[70.6 µM] | ? | 79µM*
COC1CCN(C(=O)Cc2c[nH]c3ncc(-c4cccnc4)cc23)CC1 | i | 1%[70.6 µM] | 4%[172 µM] | 79µM*
O=C(NCC1CCCCCC1)c1nc2cccnc2n(CCc2ccccc2)c1=O | . | . | ? | 35µM*
O=C(c1nnc(COc2cc(F)cc(F)c2)n1-c1ccccc1)N1CCC[C@@H]1c1nc2ccccc2[nH]1 | i | 0% | ? | 32µM*
O=C(c1noc(-c2ccc(F)cc2)n1)N1CCN(c2ccccc2)CC1 | 40µM* | -7% | ? | -32%
SMILES | Luciferase inh | NPR1 antag | HEK cytotox | NIH3T3 tox
CC(=O)N1CCC(Oc2ccccc2-c2nc(-c3ccccc3)no2)C1 (centres undefined) | i | 12% | ? | ?
O=C(c1ccoc1)N1CCC(n2cc(-c3nc(-c4ccccc4)no3)nn2)CC1 | ? | -23% | ? | ?
CCCC(C)C(=O)N1CCc2[nH]nc(C(=O)NCCCc3ccccc3)c2C1 (centres undefined) | . | . | 35µM* | 40µM*
COc1cccc(CN2Cc3nc(-c4ccccc4)ccc3OCC2=O)c1 | i | -15%[70.6 µM] | 79µM* | ?
COCCN1CCCC1c1nc(C2CN(C(=O)NCc3ccco3)C2)no1 (centres undefined) | i | 3% | ? | -3%
Cc1nn(C)c(C)c1S(=O)(=O)N1CCCC(Cn2c(C3CC3)nc3cccnc32)C1 (centres undefined) | i | -1% | 1% | ?
FC(F)(F)c1cccc(-c2nccn3c(C4CN(Cc5ccc6cn[nH]c6c5)C4)ncc23)c1 | i | -16% | 45µM* | 40µM*
O=C(Nc1ccc2ncnc(N3CCCCC3)c2c1)c1ccc(F)cc1F | i | -15% | ? | ?
COc1ccc(C(=O)N2C[C@@H](F)[C@@H](OCc3nc4ccccc4o3)C2)cc1 | i | 0%[70.6 µM] | 100µM* | -30%[174 µM]
CC1=C[C@@H](CNC(=O)CCCC(=O)O)[C@H](C(C)C)C[C@H]1Cc1nc2ncccc2[nH]1 | i | 2%[70.6 µM] | -4%[172 µM] | -13%[174 µM]
CN1Cc2ccc(NCc3ccccc3)nc2C(C)(C(=O)NCc2cccnc2)C1 (centres undefined) | i | -8%[70.6 µM] | ? | ?
Cc1noc(C)c1CCC(=O)NC1CCCc2c1[nH]c1ccc(F)cc21 (centres undefined) | i | -17% | ? | ?
Cn1ccc2c(C(=O)NCCc3cnc[nH]3)nc(-c3ccccc3)cc21 | ? | -12%[70.6 µM] | ? | ?
COC1CCN(CC2CCCCCN2C(=O)Nc2ccc3c(c2)OCCO3)CC1 (centres undefined) | 18µM* | 0% | 2% | -3%
Cc1cccc(CN2CCCCCCNC(=O)CC2)c1 | i | 5% | 0% | -11%
COc1cccc(-c2ccc(NC(=O)C3CCCN(C(=O)CC(F)(F)F)C3)cc2)c1 (centres undefined) | ? | 16µM* | ? | ?
COc1ccc(Nc2ccnc(N3CCCC(C(=O)NCc4ccccc4)C3)n2)cc1 (centres undefined) | . | . | 40µM* | 35µM*
CC(=O)N1Cc2ccccc2CC2(CCCN(CCc3ccccc3)C2)C1 (centres undefined) | . | . | ? | -39%
COc1ccc(-c2cnc3[nH]cc(CC(=O)NC4CCOCC4)c3c2)cc1 | ? | 4%[70.6 µM] | ? | 25µM*
O=[S+]([O-])(c1ccccc1)N1CC2(COCCN(c3nccc(C(F)(F)F)n3)C2)C1 | i | -5%[70.6 µM] | 89µM* | ?
COc1ccccc1OCCNC(=O)C1CCN(c2cc(C(F)(F)F)ncn2)CC1 | i | ? | -25% | ?
COc1ccc(O)c(CN2CCC(CO)(Cc3ccccc3Cl)CC2)c1 | i | -12% | ? | ?
O=C(O)c1cccc(-c2cc(C(F)(F)F)ccc2Cl)c1 | . | . | 5% | i
O=C(N[C@H]1CCN2C(=O)c3cc(-c4cccc(C(F)(F)F)c4)ccc3NC(=O)[C@@H]2C1)c1ccncc1 | i | -2% | 40µM* | ?
